Data taken from PubChem BioAssay (NCI).
About 83,000 compounds went through this panel and 20% of them were active in at least one assay; those are over-represented in the sample as a whole.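 Activity criterion: percent growth below 10, measured after cells in 96-well plates were exposed to a single compound concentration for 48 hours.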 Values without a mark were called inactive. Activity calls are given as the source filed them.

Tested on: MDA-MB-468 breast
Test: NCI-60 one-dose screen, 48 h (100 = growth as untreated, 0 = no growth, -100 = all killed)
Conditions: 10 µM unless noted

SMILES | growth
CN1C(=O)/C(=C2\SC(=Nc3ccccc3)N(Nc3ccccc3)C2=O)c2ccccc21 | 94.7%
O=C(CNc1nc2ccccc2s1)Nc1ccc(-c2nc3ccccc3s2)cc1 | -17.8% (active)
Cc1ccc(-c2nc([P+](c3ccccc3)(c3ccccc3)c3ccccc3)c(Nc3ccccc3)o2)cc1 | -41.8% (active)
CCOc1cc(-c2ccc[nH]2)[nH]c1/C=C1\N=C(C)C(C(=O)OC)=C1C | -86.9% (active)
CC[C@]1(O)CC2CN(CCc3c([nH]c4ccccc34)[C@@](C(=O)OC)(c3cc4c(cc3OC)N(C)[C@H]3[C@@](O)(C(=O)OC)[C@H](OC(C)=O)[C@]5(CC)C=CCN6CC[C@]43[C@@H]65)C2)C1 (stereo partly drawn) | 16.1%
C=C(C)[C@@H]1C/C=C(/C=O)CC[C@@H]2O[C@@]2(C)CC/C=C(\C)CC1 | 118%
CCOC(=O)c1cc(C(=O)c2cc(OC)c(OC)c(OC)c2)n2nc(C)ccc12 | 37.4%
O=C(/C(=C\c1ccc([N+](=O)[O-])cc1)S(=O)Cc1ccc(F)cc1)c1ccc(F)cc1 (stereo not drawn) | 16.3%
Cc1cc(=O)oc2cc(OCCn3c(C)nn(-c4ccc(Cl)cc4)c3=O)ccc12 | 16.1%
Cc1nn(-c2cc(=O)[nH]c3ccccc23)c(N)c1C#N | 110%
O=C(Nc1ccc(Oc2ccc(Nc3nc4ccccc4s3)cc2)cc1)Nc1ccc(Cl)c(C(F)(F)F)c1 | 4.56% (active)
CCCCN(CCC)CCCCCCCCCCN1CCCc2ccccc21 | 65.6%
CCCCCN(CCCCC)C(=O)C(CCC(=O)O)NC(=O)c1ccc(Cl)c(Cl)c1 (stereo not drawn) | 106%
